High-throughput results as filed in PubChem.
aSyn UTR act – Activators via SNCA 5'UTR binding, MLPCN; alpha-synuclein 5'UTR reporter, activators screen; activity score, % (tested at 7.5 µM), hits read low; actives 7.1% (n = 300,000); AID 1814; in the data active = activity score below about -60%
A number is an active result; - = inactive. Only a sample is shown.

SMILES	aSyn UTR act
Cc1ccnc(NC(=S)NC(=O)/C=C/c2ccco2)c1	-333.7
CN1CCC(=NNC(=O)C(=O)Nc2ccc(F)cc2)CC1	-92
Cc1cccc(NC(=O)Nc2ccccn2)c1C	-71
CCCCOc1ccc(C(=O)N2CCCCCC2)cc1	-80
O=C(COc1ccc2ccccc2c1Br)Nc1ccncc1	-84
CC(=O)N(c1ccccc1)c1nnc(-c2cnc(C)cn2)s1	-82.5
CCCCN(CC)C(=O)c1cc2cc3ccc(Cl)cc3nc2o1	-87
N#Cc1cc(-c2ccccc2)nn1-c1ccccc1	-67.5
CN1CCN(c2nc(Nc3cccc(C(F)(F)F)c3)nc(N3CCOCC3)n2)CC1	-69.3
C/C(=N\OC(=O)NC1CCCCC1)c1sc(-c2ccccc2)nc1C	-115
Nc1oc2ccccc2c(=O)c1-c1ccc2c(c1)OCO2	-75
CSc1ccc(/C=N/NC(=O)c2cccs2)cc1	-185
N#Cc1cc2c(nc1SCC(N)=O)CCCCC2	-76.6
COc1cc(O)oc1C=Nc1ccc(C(=O)O)cc1	-90.8
N=C1CCCN1CC(=O)c1ccc(Br)cc1	-87
Cc1nc(NC(=O)c2ccc3c(c2)OCO3)ccc1Br	-140
COc1ccc(C(=O)c2cc([N+](=O)[O-])ccc2N2CCOCC2)cc1	-
N=C1S/C(=C\c2cn[nH]c2-c2ccc(F)cc2)C(=O)N1c1ccccc1F	-108
Cc1ccc(/C=C/C(=O)c2ccccc2O)cc1	-121
COc1cccc(C(=O)NC(=S)Nc2ccc(N(C)C)cc2)c1	-185
CCN(CC)c1ccc(/C=N/Nc2ccccc2)c(O)c1	-62
COC(=O)c1cnc(SCc2ccc(Cl)cc2)n1C	-70
CCOc1ccc(NCC(=O)N/N=C/C=C/c2ccccc2)cc1	-84
O=C(Nc1cccc(F)c1)c1ccc2ncsc2c1	-204
CCOC(=O)c1ccc(NC(=O)c2cccc(S(=O)(=O)N3c4ccccc4CC3C)c2)s1 (centres undefined)	-
SMILES	aSyn UTR act
O=C1OC(c2ccc3c(c2)OCO3)N(C(=O)c2ccc(Cl)c(Cl)c2)c2ccccc21 (centres undefined)	-91
CC(=O)NC(=C(Cl)Cl)S(=O)(=O)c1ccccc1	-136.6
N=c1c(S(=O)(=O)c2ccc(Br)cc2)cc2c(=O)n3ccccc3nc2n1C1CCCC1	-
Cc1ccc(/C=C/C(=O)Nc2nc3ccccc3[nH]2)cc1	-185.7
CN(C)CCn1c2ccccc2c2nc3ccc([N+](=O)[O-])cc3cc21	-
Cn1ncc(Cl)c1C(=O)Nc1nc2ccc(Cl)cc2s1	-198
O=C(Nc1ccccc1O)c1ccc(NC(=O)C2CC2)cc1	-805
O=C(NC1CCCCCC1)c1ccc2c(=O)n3c(nc2c1)CCCCC3	-72
O=C(c1cccs1)N1N=C(c2ccc(O)cc2)CC1c1ccccc1 (centres undefined)	-71.7
N#C/C(=C\c1ccccc1O)C(=O)Nc1cccnc1	-107
N=C1C(c2nc(-c3ccc(Cl)cc3)cs2)=C(O)CN1NC(=O)c1ccc(O)cc1	-73
CCc1ccc(CN(C)C(=O)c2cc(COc3ccc(OC)cc3Cl)on2)nc1	-170
Cc1cccc(C)c1NC(=O)c1c[nH]c2ccccc12	-120
COc1ccc(-c2csc3nc(-c4ccccc4F)oc(=O)c23)cc1	-101
C=CCc1ccc(OCc2ccc(C(=O)Nc3ccc(NC(C)=O)cc3)o2)c(OC)c1	-74
Cc1ccc(C)c2nc3sc(C(=O)N4CCOCC4)c(N)c3cc12	-128.8
O=C(O)C1CC=CCC1C(=O)Nc1ccc2c(c1)OCCO2 (centres undefined)	-73.0
O=C1/C(=N\S(=O)(=O)c2cccs2)C([n+]2cccc(Cc3ccccc3)c2)=C([O-])c2ccccc21	-
CCOC(=O)Cn1cnc(-c2ccc([N+](=O)[O-])cc2)c1	-77
Cc1ccsc1/C=C1/SC(N2CCOCC2)=NC1=O	-80
CCN(CC)c1ccc(NC(=O)c2cnn(CC)c2)cc1	-94.8
CCOc1ccc(OCC(=O)Nc2nccs2)cc1	-
COc1ccc(C(=O)/C=C/c2ccc(C)cc2)c(OC(=O)c2ccc([N+](=O)[O-])cc2)c1	-87.0
NC(=O)c1cc2c3ccccc3ccn2c1-c1ccccc1	-
CC(=O)c1ccc(-c2nnc(CCC(=O)N3CCCC(C(=O)CC(C)C)C3)o2)s1 (centres undefined)	-157
SMILES	aSyn UTR act
Cc1cc(=O)c2cc3nc(-c4cccnc4)oc3c(Br)c2o1	-67
Cc1[nH]c2ccccc2c(=O)c1C(=O)/C=C/c1ccccc1	-280.5
O=C(c1ccc(-c2ccc([N+](=O)[O-])cc2)o1)N1CCCCC1	-106
Cc1cccc(NC(=O)c2cnc3sccn3c2=O)c1C	-124
COc1cc(NC(=O)c2ccccc2)cc(OC)c1	-131
CCCCOC(=O)c1cc(-c2ccc(/C=N/n3cnnc3)o2)ccc1Cl	-74
O=C(Nc1ccc(N2CCOCC2)nc1)c1ccccc1Cl	-102.5
OCc1cc(Br)ccc1OCc1nc2ccccc2s1	-70.3
COc1ccc(CNC(=O)c2cc(C3CC3)on2)cc1	-106
Nc1c(-c2ccc3c(c2)OCCO3)oc2ccccc2c1=O	-145
Cc1ccc(OCC(=O)N/N=C/C=C/c2ccco2)c(Br)c1	-64
O=C(/C=C/c1ccc(Cl)cc1Cl)N1CCc2ccccc21	-192
CC(NC(=O)c1noc2c1CCCCC2)c1ccccc1 (centres undefined)	-78
COC(=O)c1ccc(Cn2nc(C)cc2C)cc1	-71
Cc1sc(N/N=C/c2cccs2)nc1-c1ccccc1	-211
Cc1ccc(C(=O)NCCc2csc(-c3cccnc3)n2)cc1	-76.7
COc1ccc(/C=C(\C#N)C(=O)OC2CCOC2=O)cc1 (centres undefined)	-84
Cc1nnc(SCC(=O)c2cc(C)n(-c3ccc4c(c3)OCO4)c2C)s1	-151
CN(C)S(=O)(=O)c1cccc(NC(=S)N/N=C/c2cc(Br)ccc2O)c1	-
Cc1cc2oc(C(=O)Nc3c(C)n(C)n(-c4ccccc4)c3=O)c(C)c2cc1C	-63.5
COc1cccc(NC(=O)CN(C)C(=O)CNC(=O)c2ccc(Oc3ccccc3)cc2)c1	-124
CC(=O)c1ccc(Nc2nc(C)cc(C)n2)cc1	-126
N#Cc1ccc(N2CCc3ccccc3C2)c([N+](=O)[O-])c1	-
Cc1ccc(NC(=O)c2c(Cl)nc3ccccn23)cc1	-153.3
O=C(Nc1nccc(-c2cccs2)n1)c1cccs1	-92
SMILES	aSyn UTR act
COCCNC(=S)N/N=C(\C)c1ccccc1O	-161
CC(/C=C1\SC(=O)N(CCCC(=O)O)C1=O)=C\c1ccccc1	-
CC(C)OC(=O)/C(=C\c1ccc2c(c1)c1ccccc1n2C)NC(=O)c1ccccc1	-112.8
Cc1ccc2nc(NC(=O)CSCc3ccccc3)sc2c1	-79
CCCCCc1nnc(NC(=O)C2=COCCO2)s1	-110
c1ccc(OCc2nc3ccccc3[nH]2)cc1	-153
C/C(=N\NC(=O)c1cc(C)[nH]n1)c1ccc(-c2ccccc2)cc1	-78
COc1ccccc1C(=O)N(CCC1CCCN1C)c1nc2ccccc2s1 (centres undefined)	-103
Clc1ccc2oc(-c3cccnc3)nc2c1	-119.2
O=C(O)CCSc1ncnc2sc(-c3ccccc3)cc12	-
O=C(N/N=C/C=C\c1ccco1)c1cccs1	-152
Cc1ccc(N/N=C(\C#N)C(=N)N2CCCCCC2)cc1	-113
COc1cccc(NC(=O)C(=O)NCCc2ccc(F)cc2)c1	-109
CN(/N=C/c1cc([N+](=O)[O-])ccc1O)c1ccccc1	-159
O=C(Cc1cccs1)N/N=C/C=C\c1ccco1	-78
O=c1oc2ccccc2cc1-c1nc(-c2cccs2)cs1	-133
CCOc1cccc(-c2csc(C3COc4ccccc4O3)n2)c1 (centres undefined)	-106
